From the supplement of paper PMC10646978
± gives the standard deviation.

Legend:
Conditions in all cases: modulator concentration 10 µM
[1] = tested on: RAW-Dual (murine macrophage reporter line); assay: NF-kB reporter (SEAP) activity fold change vs agonist alone; higher = enhanced NF-kB activity
In short: (§1)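 RAW-Dual murine macrophage reporter cells were plated at 50 000 per well in 384-well plates, pin-transferred compound to 10 μM final, and pre-incubated for 1 hour at 37 °C before a PRR agonist was added and the cells incubated overnight. NF-κB activity was read from supernatant SEAP with QUANTI-Blue at 620 nm absorbance, and IRF activity from Lucia luciferase with QUANTI-Luc by luminescence. Each signal was expressed as fold change by dividing by the mean agonist-only control on the same plate. Two replicate plates were averaged, with errors obtained by propagation.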

[2] = tested on: RAW-Dual (murine macrophage reporter line); assay: IRF reporter (Lucia luciferase) activity fold change vs agonist alone; higher = enhanced IRF activity
In short: as §1

[3] = tested on: RAW-Dual (murine macrophage reporter line); assay: viability score (confluency relative to resting cells, overnight) (fraction); higher = more viable, active = viable (0.7 or more)
In short: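 Confluency was the readout: RAW-Dual macrophages were imaged with IncuCyte after an overnight exposure to compound at 10 μM final. IncuCyte software produced two masks over all imaged wells. The viability score expresses confluency against resting cells, and both masks had to exceed 70% of resting cells for a compound to meet the cutoff.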

[4] = agonist: CpG ODN 1826 0.5 ug/mL

SMILES | NF-kB reporter [1, 4] | NF-kB reporter ([1]; agonist: LPS 0.1 ug/mL) | NF-kB reporter ([1]; agonist: MPLA […]) | IRF reporter ([2]; agonist: 3'3'-cGAMP 10 ug/mL) | IRF reporter ([2]; agonist: LPS 0.1 ug/mL) | IRF reporter ([2]; agonist: MPLA […]) | viability score [3]
CCCC(C(=O)OCCN(CC)CC)(c1ccccc1)c1ccccc1.Cl | 0.851 ± 0.066 | 0.924 ± 0.11 | 0.978 ± 0.084 | 0.972 ± 0.055 | 1.03 ± 0.27 | 1.03 ± 0.39 | 1.02 (active)
CC(=O)Oc1ccccc1C(=O)O | 1.01 ± 0.085 | 1.05 ± 0.079 | 0.959 ± 0.048 | 1.02 ± 0.068 | 0.964 ± 0.044 | 0.884 ± 0.11 | 0.998 (active)
CCc1cnn2c(NCc3ccc[n+]([O-])c3)cc(N3CCCC[C@H]3CCO)nc12 | 0.338 ± 0.018 | 0.0505 ± 0.0045 | 0.114 ± 0.0049 | 0.0244 ± 0.0044 | 0.0353 ± 0.0054 | 0.0374 ± 0.0047 | 0.0417 (inactive)
CCOC(=O)c1ccc(N)cc1.Cl | 0.872 ± 0.12 | 1.03 ± 0.12 | 0.997 ± 0.056 | 0.819 ± 0.036 | 1.25 ± 0.1 | 0.977 ± 0.13 | 0.996 (active)
Cn1cnc2c(F)c(Nc3ccc(Br)cc3Cl)c(C(=O)NOCCO)cc21 | 0.288 ± 0.015 | 0.124 ± 0.0099 | 0.183 ± 0.013 | 0.852 ± 0.061 | 3.68 ± 0.24 | 2.42 ± 0.19 | 0.684 (inactive)
Cc1n[nH]c(C)c1CCC(=O)NC1CCC(F)(F)CC1 | 0.921 ± 0.068 | 1.04 ± 0.12 | 0.879 ± 0.048 | 0.955 ± 0.062 | 1.18 ± 0.094 | 1.03 ± 0.28 | 1.02 (active)
COc1ccc(-c2noc(-c3ccc(=O)n(Cc4ncc(C)c(OC)c4C)c3)n2)cc1F | 0.91 ± 0.058 | 0.944 ± 0.083 | 1.06 ± 0.073 | 0.961 ± 0.044 | 1.17 ± 0.24 | 1.31 ± 0.51 | 0.956 (active)
COc1ccc(N(CC(=O)N2CCc3ccccc3C2)S(C)(=O)=O)c(OC)c1 | 1.04 ± 0.13 | 1.09 ± 0.093 | 0.913 ± 0.057 | 0.992 ± 0.026 | 1.49 ± 0.28 | 1.13 ± 0.089 | 1.01 (active)
C1=C(c2ccccc2)Nc2nnnn2C1c1ccccc1 (stereo not given) | 0.951 ± 0.076 | 0.945 ± 0.077 | 0.996 ± 0.097 | 0.949 ± 0.087 | 1.34 ± 0.28 | 1.46 ± 0.36 | 1.01 (active)
C[C@@H](O[C@H]1OCCN(Cc2nc(=O)[nH][nH]2)[C@H]1c1ccc(F)cc1)c1cc(C(F)(F)F)cc(C(F)(F)F)c1 [Prestw-1600] | 0.345 ± 0.022 | 0.516 ± 0.058 | 0.333 ± 0.023 | 1.64 ± 0.067 | 1.23 ± 0.078 | 0.969 ± 0.13 | 0.264 (inactive)
COc1cc2nc(N(C)CCCNC(=O)C3CCCO3)nc(N)c2cc1OC.Cl (stereo not given) | 0.585 ± 0.096 | 0.838 ± 0.14 | 0.958 ± 0.056 | 0.382 ± 0.26 | 0.996 ± 0.22 | 1.09 ± 0.2 | 0.996 (active)
O=C1C(Cl)=C(N2CCCCC2)C(=O)N1c1cc(Cl)c(Cl)cc1Cl | 0.743 ± 0.063 | 0.737 ± 0.049 | 0.857 ± 0.03 | 0.352 ± 0.026 | 1.07 ± 0.1 | 1.01 ± 0.15 | 0.993 (active)
O=[N+]([O-])c1ccccc1S(=O)(=O)NCc1ccc2c(c1)OCO2 | 1 ± 0.088 | 0.988 ± 0.075 | 0.937 ± 0.092 | 0.89 ± 0.028 | 1.05 ± 0.14 | 1.09 ± 0.2 | 1.03 (active)
CC(C)(C)n1cnc2cc(N=Cc3ccc(Cl)cc3)ccc21 | 1.21 ± 0.14 | 1.01 ± 0.12 | 1.4 ± 0.055 | 0.888 ± 0.059 | 0.805 ± 0.048 | 0.996 ± 0.1 | 1 (active)
CN(C)C(CNC(=O)NCc1ccc(Cl)cc1)c1ccc2c(c1)CCO2 (stereo not given) | 0.616 ± 0.1 | 1.17 ± 0.091 | 0.937 ± 0.1 | 0.854 ± 0.026 | 1.2 ± 0.23 | 1.4 ± 0.14 | 1 (active)
